Assay [1] can be described thus: Viability qHTS for spleen associated tyrosine kinase inhibitor (SYKi) naive MV4-11 cells (AID 1963823). Note: nearly all actives have a fitted effect of over 40% in size. As to conditions: MV4-11 AML viability, CellTiter-Glo luminescence, 72 h; series mostly up to 45 µM. In a few lines: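 Seeding of 500 SYKi-naive MV4-11 cells per well onto pre-dispensed compounds preceded a 72 hr incubation at 37 C. Luminescent CellTiter-Glo signal, read after 10 min at room temperature, reflected viable cells.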

The nature of assay [2]: Viability qHTS for spleen associated tyrosine kinase inhibitor (SYKi) drug resistant MV4-11 cells (AID 1963824). Note: nearly all actives have a fitted effect of over 35% in size. Conditions: SYKi-resistant MV4-11 viability, CellTiter-Glo, 72 h; series mostly up to 45 µM. In a few lines:
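CellTiter-Glo luminescence, read 10 min after reagent addition, reports viability after a 72 hr compound exposure. Cells are an MV4-11 line made resistant to SYK inhibition, seeded at 500 per well onto compound-containing plates.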

Inconclusive results are not listed. Activity calls are given as the source filed them. Calls come from the whole dose curve; as a rule, active = well fitted cell-killing curve with a large enough effect; inconclusive = small, poorly fitted or top-dose-only effect, or effect the other way; inactive = no such curve, though single readings can be large or run the other way.
Potency is the fitted concentration of half-maximal effect.

Regarding `CC(C(=O)O)C1CCC2(C)C3C(=O)C=C4C(CCC(=O)C4(C)C)C3(C)CCC12C` (stereo not drawn), the Potency result in assay [1] and in assay [2] was “inactive” in each case.

Take `COC(=O)C1=CO[C@@H](O[C@@H]2O[C@H](CO)[C@@H](O)[C@H](O)[C@H]2O)[C@@H]2[C@@H](C)[C@@H](O)C[C@H]12`: the Potency entry in assay [1] and in assay [2] was “inactive” each time.

As for `CN(CC(=O)N(Cc1ccc(C2CCCCC2)cc1)c1ccc(C(=O)O)cc1)S(=O)(=O)c1c(F)c(F)c(F)c(F)c1F`, the Potency in assay [1] was 1.84 µM (active); in assay [2], 1.03 µM (active).

`C=CCc1ccc(O[C@@H]2O[C@H](CO[C@@H]3O[C@@H](C)[C@H](O)[C@@H](O)[C@H]3O)[C@@H](O)[C@H](O)[C@H]2O)cc1`: the Potency result in assay [1] and in assay [2] was “inactive” throughout.

As for `Cc1c(C(=O)NCc2cccnc2)nn(-c2ccc(Cl)cc2Cl)c1-c1ccc(Cl)cc1`, the Potency entry in assay [1] and in assay [2] was “inactive” throughout.

For `CC(CCC1(O)OC2CC3C4CCC5CC(O[C@@H]6O[C@H](CO)[C@@H](O)[C@H](O)[C@H]6O[C@@H]6O[C@@H](C)[C@H](O)[C@@H](O)[C@H]6O)C(O)CC5(C)C4CCC3(C)C2C1C)CO[C@@H]1O[C@H](CO)[C@@H](O)[C@H](O)[C@H]1O` (stereo partly drawn), the viability (% of control) in assay [1] is 87.7% [at 9.25 µM] (inactive). Further, the viability, % of control in assay [2] is 109% [at 9.25 µM] (inactive).

As for `CC(C)c1ccc(NC(=O)c2cccs2)c(-c2nc3ccccc3[nH]c2=O)c1`, the Potency in assay [1] is 8.2 µM (active); in assay [2] it was 11.6 µM (active).

For `COc1cc(/C=C/C(=O)N2CCN(CC(=O)N3CCCC3)CC2)cc(OC)c1OC`, the Potency result in assay [1] and in assay [2] was “inactive” in each case.

Take `O=C(O[C@H]1[C@@H]2C=CO[C@@H](O[C@@H]3O[C@H](CO)[C@@H](O)[C@H](O)[C@H]3O)[C@@H]2[C@@]2(CO)O[C@@H]12)c1ccc(O)cc1`: the Potency entry in assay [1] and in assay [2] was “inactive” in each case.

(Values after PubChem BioAssay (NCATS).)
